# Screens from PubChem BioAssay.
# S2 tox: viability counter-screen for ATXN expression inhibitors. Potency, µM (series often up to 56.7 µM), hits mostly cytotoxic. 400,000 tested, 0.49% active. AID 651635. S2 cells (HEK-293 line with an ATXN2-luciferase reporter) viability, CellTiter-Fluor protease fluorescence, 24 h; note: nearly all actives have a fitted effect of over 40% in size
# HepG2 tox: kills HepG2 cells in TGF-b inhibitor counter-screen; 410,000 tested, 0.76% active; HepG2 CAGA-GFP viability, ATP luminescence, 18 h; Potency, µM (series often up to 46.1 µM), most hits filed as cytotoxic; AID 588856
#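 HepG2 CAGA-GFP cells (1000/well, DMEM with 1% FBS) received compound, then TGF-beta at 500 pg/mL final, and were incubated 18 hours at 37 degrees C. Viability was read by CellTiter-Glo luminescence. Media-only wells were set as complete cell-killing and DMSO as no toxicity.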
# TGFb SMAD3 inh: blocks TGF-b signaling | HepG2 CAGA-GFP TGF-b/SMAD3 reporter, GFP fluorescence, 18 h; TGF-beta stimulated, 500 pg/mL final | Potency, µM (series often up to 46.1 µM), hits mostly inhibitors | 410,000 tested, 1.2% active; note: nearly all actives have a fitted effect of over 65% in size
#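 HEPG2 CAGA-GFP reporter cells (1000/well, DMEM with 1% FBS) received compounds, then recombinant TGF-beta at 500 pg/mL final for 18 hours at 37 degrees C. Per-cell GFP summed per well was normalised to unstimulated and stimulated DMSO controls before curve fitting.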
# ATXN2 expr inh: ATXN2 expression inhibition | HEK-293 ATXN2-luciferase reporter, luminescence, 24 h | 360,000 tested, 0.72% active | Potency, µM (doses to about 57 µM), hits mostly inhibitors; note: nearly all actives have a fitted effect of over 55% in size
#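 ATXN2-luciferase reporter cells (luciferase flanked by upstream and downstream ATXN2 gene portions) were treated 24 h at 37 °C with compounds at up to 57 uM. SteadyGlo luminescence gave expression; GF-AFC fluorescence gave viability.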
# HT1080NT lethal: kills 2HG-producing HT-1080-NT fibrosarcoma cells | HT-1080-NT fibrosarcoma viability, CellTiter-Glo ATP luminescence, 48 h | AID 686970 | Potency, µM (top dose mostly 46.1 µM), actives largely listed as cytotoxic | 360,000 tested, 1.6% active;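 note: NT is the 2HG producing partner of a matched IDH1 knockdown line; nearly all actives have a fitted effect of over 55% in size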
#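 750 cells/well, RPMI + 5% FBS; 2 h settle, compound pin-transfer, 48 h at 37 degrees C. CellTiter-Glo 10 min RT, luminescence. Normalized to DMSO and media-only wells.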
# HT1080 IDH1KD tx: kills HT-1080 cells with IDH1 knockdown; HT-1080 IDH1 knockdown viability, ATP luminescence, 48 h; Potency, µM (titrated, usually from 46.1 µM), hits mostly cytotoxic; 360,000 tested, 2% active; AID 686971
#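 IDH1KD HT-1080 cells, 750/well, RPMI + 5% FBS; compound pinned after 2 h settling; 48 h, 37 °C; CellTiter-Glo luminescence; % activity normalised to DMSO and no-cell wells; curves fitted, classed by r2 and efficacy.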
# Numbers stand for hits; - = inactive; ? = inconclusive; . = not tested or not shown; ! = a repeat was not active. Sampled rows, rich in hits. Any-hit rate of the full collection: about 3.9%. Calls come from the whole dose curve; as a rule, active = well fitted curve in the direction sought with a large enough effect; inconclusive = small, poorly fitted or top-dose-only effect, or another doubt; inactive = no such curve, though single readings can be large; an effect the other way counts as inactive or inconclusive.
SMILES,S2 tox,HepG2 tox,TGFb SMAD3 inh,ATXN2 expr inh,HT1080NT lethal,HT1080 IDH1KD tx
Cc1cccc(CN2CCC(C(=O)Nc3cccc(-c4cccc(F)c4)c3)CC2)n1,-,-,?,?,?,?
NC(N)=N/N=C/c1ccc(OCc2ccc(Cl)cc2)cc1,32µM,10µM,?,?,16µM,?
COc1cccc(CN2CCOc3ccc(C(O)c4cccnc4)cc3C2)c1 (stereo not given),-,.,.,.,.,.
O=S(=O)(Nc1cccc2ccccc12)c1cccs1,-,-,-,-,-,-
CCN(CC)CCNC(=O)c1cc2c(-c3ccc(Cl)cc3)nn(C)c2s1,.,-,11.2µM,28.2µM,18.4µM,18.4µM
Fc1ccc(NC(=S)NC2CCN(Cc3ccccc3)CC2)cc1,-,-,-,.,-,-
Cc1ccc(CN2CCC(Oc3cccc(C(=O)N(C)CCN(C)C)c3)CC2)cc1C,-,-,-,-,?,20.6µM
C=CCC[C@@H](Cc1ccc(F)cc1)C(=O)OC[C@H](Cc1c[nH]c2ccccc12)NC(=O)[C@@H](CC=C)CC(=O)N[C@H](CO)Cc1ccccc1,?,13µM,?,-,-,-
COc1cccc(-n2nc(C#N)c(Cl)cc2=O)c1,32µM,18µM,6.3µM,22µM,9.2µM,15µM
O=C(NC(c1ccc(Cl)cc1)c1cccnc1)C1CCN(CCOc2ccc(Cl)cc2Cl)CC1 (stereo not given),.,-,?,?,18µM,18µM
CC(C)c1ccc(NC(=O)CSc2nc(=O)n(Cc3ccccn3)c3c2CCC3)cc1,.,-,?,.,.,.
CC(C)[C@H](NC(=O)OC(C)(C)C)c1nnc(S(=O)(=O)Cc2c(F)cccc2Cl)o1,.,20µM,11µM,?,6.3µM,4µM
O=C(Nc1cccc(Cl)c1)c1cc(S(=O)(=O)NCCc2ccc(Cl)cc2)ccc1F,-,-,11µM,-,?,29µM
CCOc1ccc(-c2cc(C(=O)N3CCN(C)CC3)c3ccccc3n2)cc1,-,-,-,-,-,-
Fc1cccc(NC(=S)NNc2c3ccccc3nc3ccccc23)c1,?,-,?,-,?,20.6µM
COc1ccccc1CNc1nc(NCc2ccccc2OC)c2sccc2n1,?,-,?,?,21µM,23µM
Oc1ccc2ccccc2c1CNc1ccccc1,-,-,-,-,-,-
Cc1cc(-c2ccccc2)n(-c2cc(N/N=C/c3ccccc3O)ncn2)n1,?,-,?,?,?,1µM
CC(=O)c1cccc(NC(=O)CSc2n[nH]c(-c3ccncc3)n2)c1,-,-,-,-,-,-
C=CCC[C@H](Cc1ccc(F)cc1)C(=O)OC[C@H](Cc1c[nH]c2ccccc12)NC(=O)[C@H](CC=C)CC(=O)N[C@H](CO)Cc1ccccc1,?,-,-,-,-,-
CC(C)Cc1ccc(CC(=O)O)cc1,-,.,.,-,.,.
CC[C@H]1OC(=O)[C@H](C)[C@@H](O[C@H]2C[C@@](C)(OC)[C@@H](O)[C@H](C)O2)[C@H](C)[C@@H](O[C@@H]2O[C@H](C)C[C@H](N(C)C)[C@H]2O)[C@](C)(O)C[C@H](C)C(=NOCOCCOC)[C@H](C)[C@@H](O)[C@]1(C)O,-,.,.,-,.,.
COc1cc(C2c3cc4c(cc3C(OC3OC5COC(c6cccs6)OC5C(O)C3O)C3COC(=O)C23)OCO4)cc(OC)c1O (stereo not given),?,-,-,0.316µM,?,?
Brc1ccc(-c2cn3cc(Cc4ccccc4)sc3n2)cc1,?,-,-,-,.,.
Cc1ccc(C(=O)N/C(=C\c2ccc(Br)cc2)c2nc(=S)[nH][nH]2)cc1,.,13µM,?,?,?,?
SMILES,S2 tox,HepG2 tox,TGFb SMAD3 inh,ATXN2 expr inh,HT1080NT lethal,HT1080 IDH1KD tx
Cc1cccc(Sc2c([N+](=O)[O-])ncn2C)c1,-,-,-,-,-,-
Cc1cccc(CNC(=O)c2cnn(-c3nccc(-c4cccs4)n3)c2C2CC2)n1,-,.,.,.,.,.
CCN1CCC(N(Cc2ccc(F)cc2)C(=O)Nc2cccc(C(F)(F)F)c2)CC1,-,-,?,28.2µM,.,.
NC(=O)C1CCN(C2=C(NS(=O)(=O)c3ccc(Cl)cc3)C(=O)c3ccccc3C2=O)CC1,?,-,11µM,.,-,-
O=C(Nc1ccc(-c2nc3ccccc3[nH]2)cc1)c1ccc2c(c1)OCO2,?,8.91µM,7.94µM,-,?,?
CCOc1ccc(C(=O)Nc2nnc(SCc3cc(=O)n4ccccc4n3)s2)cc1,.,-,-,.,.,.
CN(C)CCCn1c2c3ccccc3ccc2c2oc(=O)c3ccccc3c21,?,10µM!,8.9µM,?,-,-
CCn1c(SCc2ccc(F)cc2Cl)nc(=O)c2c(C(=O)OC)cc(C3CC3)nc21,.,-,?,.,.,.
COc1ccc2oc(-c3ccc(C)c(NC(=O)c4ccc5c(c4)OCCO5)c3)nc2c1,?,-,-,-,.,.
CCCn1nc([N+](=O)[O-])c(C(C#N)c2nc3ccccc3o2)c(Cl)c1=O (stereo not given),-,-,?,-,?,?
Cc1ccc2nc(C3CCCCC3)c(CC(C)(C)C)n2c1,22µM,-,?,-,16µM,?
O=C(Nc1ccc(Oc2cccnc2)cc1)C1CCN(Cc2cc(Cl)ccc2O)CC1,?,-,13µM,.,?,?
COC(=O)c1ccccc1COc1cccn2c(N(C)Cc3cccs3)c(C)nc12,-,-,?,18µM,?,?
COc1ccccc1C(=O)NCC(c1ccc(N(C)C)cc1)N1CCc2ccccc21 (stereo not given),.,-,?,.,.,.
CC(=O)CCC(=O)NC1CCCc2c1cnn2-c1ccc(C(C)(C)C)cc1 (stereo not given),?,-,-,-,-,-
COc1ccc(NS(=O)(=O)c2cc(-c3cnc(C4CC4)o3)ccc2C)cc1,?,-,-,.,?,20.6µM
O=C(c1ccccc1)c1ccc(OCC(O)CNCc2cccc(Cl)c2)cc1 (stereo not given),-,11.2µM,?,-,?,?
C=C1CCC[C@]2(C)C[C@H]3OC(=O)C(CNC(C)CCCC(C)C)[C@H]3CC12 (stereo not given in full),?,-,11.2µM,?,?,?
N=c1c2c(n(Cc3cccc(Cl)c3)c3c1CCC3)CCCC2,-,-,?,?,6.31µM,10µM
COCCCC/C(=N\OCCN)c1ccc(C(F)(F)F)cc1,?,-,-,16µM!,?,18µM!
Cc1cccc(NC(=O)CSc2nc3ccccc3nc2N2CC(C)OC(C)C2)c1 (stereo not given),?,-,?,-,-,-
O=C(c1cc(-c2ccccc2)nc2ccccc12)N1CCCC1,-,-,-,-,-,-
O=c1cc(CSc2nnc(-c3cccs3)n2Cc2ccccc2)nc2sc3ccccc3n12,?,-,-,-,-,25.9µM
Cc1ccc(COc2ccc(/C=N/O)cc2)cc1,-,-,-,-,-,-
O=C(NCCOc1ccccc1)c1cc([N+](=O)[O-])ccc1N1CCOCC1,?,-,?,-,?,7.3µM
